Measured values from the supplement of paper PMC6992640.
± gives the standard deviation of the averaged measurements.

System: HCI16 (cells of a triple-negative basal-like breast cancer xenograft)
Test: cell viability (% of vehicle); higher = less cytotoxic
Conditions: 10 µM; 72 h
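Also: PDX cells carrying CMV promoter-driven luciferase, viability read as total photon flux per second by IVIS imaging following D-luciferin, vehicle control 0.1% DMSO.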

Compound	cell viability
Nc1ccn(C2CSC(CO)O2)c(=O)n1 (stereo unspecified) [Lamivudine]	95.2
Clc1ccc(C(Cn2ccnc2)OCc2csc3c(Cl)cccc23)c(Cl)c1.O=[N+]([O-])O (stereo unspecified) [Sertaconazole nitrate]	103
O=C(O)c1cc(-c2ccccc2)nc2ccccc12 [Cinchophen]	124
CN1CCCC(n2nc(Cc3ccc(Cl)cc3)c3ccccc3c2=O)CC1.Cl (stereo unspecified) [Azelastine HCl]	116
Cc1cc(=O)[nH]c(=S)[nH]1 [Methylthiouracil]	115
CC(COc1ccccc1)N(CCCl)Cc1ccccc1.Cl (stereo unspecified) [Phenoxybenzamine HCl]	195
Cc1cn(C2CC(O)C(CO)O2)c(=O)[nH]c1=O (stereo unspecified) [Telbivudine]	99.4
CCCCCCCCCCCCCCCCO [1-Hexadecanol]	109
COC(=O)C1=COC(O)C2C(CO)=CCC12 (stereo unspecified) [Genipin]	198
CCOC(=O)CC(=O)N1CCSC1COc1ccccc1OC (stereo unspecified) [Moguisteine]	127
CC(Cc1cc2c(c(C(N)=O)c1)N(CCCO)CC2)NCCOc1ccccc1OCC(F)(F)F (stereo unspecified) [Silodosin]	117
COc1ccc(CN(CCN(C)C)c2ccccn2)cc1.O=C(O)/C=C\C(=O)O [Mepyramine maleate]	107
O=C(O)CCNC(=O)c1ccc(/N=N/c2ccc(O)c(C(=O)O)c2)cc1 [Balsalazide]	114
COC(=O)CCc1ccc(OCC(O)CNC(C)C)cc1.Cl (stereo unspecified) [Esmolol HCl]	122
Cc1ncc([N+](=O)[O-])n1CCO [Metronidazole]	133
CCCCc1nc(Cl)c(CO)n1Cc1ccc(-c2ccccc2-c2nnn[n-]2)cc1.[K+] [Losartan Potassium (DuP 753)]	82.3
CC(C)(C)C(=O)C(Oc1ccc(Cl)cc1)n1ccnc1 (stereo unspecified) [Climbazole]	131
Nc1ccc(C(=O)NCC(=O)[O-])cc1.[Na+] [Sodium 4-amiropparaty Hyalrate]	107
Cl.Clc1ccc2nsnc2c1NC1=NCCN1 [Tizanidine HCl]	100
Cc1nnc(C(=O)NC(C)(C)c2nc(C(=O)NCc3ccc(F)cc3)c(O)c(=O)n2C)o1 [Raltegravir (MK-0518)]	118
Cc1c(F)cc(C(=O)NC2CC2)cc1-c1ccc(C(=O)NCC(C)(C)C)cn1 [Losmapimod]	81.6
CCCC(C(=O)OCCN(CC)CC)(c1ccccc1)c1ccccc1.Cl [SKF 525A (hydrochloride)]	130

System: UCD52 (cells of a triple-negative basal-like breast cancer xenograft)
Test: as above
Conditions: 10 µM; 72 h

Compound	cell viability
O=C1NC(=O)[C@@H](c2c[nH]c3ccccc23)[C@H]1c1cn2c3c(cccc13)CCC2 [Tivantinib (ARQ 197)]	81.8 ± 4.7
CCC1(O)CC2CN(CCc3c([nH]c4ccccc34)C(C(=O)OC)(c3cc4c(cc3OC)N(C)C3C(O)(C(=O)OC)C(OC(C)=O)C5(CC)C=CCN6CCC43C65)C2)C1 (stereo unspecified) [vinblastine]	68 ± 10
Nc1ccn(C2CCC(CO)O2)c(=O)n1 (stereo unspecified) [Zalcitabine]	104 ± 10
CCc1nc(N)nc(N)c1-c1ccc(Cl)cc1 [Pyrimethamine]	75.2 ± 2.4
C=C[C@]1(C)C[C@@H](OC(=O)CSC2C[C@H]3CC[C@@H](C2)N3C)[C@]2(C)[C@H](C)CC[C@]3(CCC(=O)[C@H]32)[C@@H](C)[C@@H]1O (stereo partly specified) [Retapamulin]	81.8 ± 4.8
Nc1ccc(S(N)(=O)=O)cc1 [Sulfanilamide]	94.6 ± 8.7
CN(C)CCC(c1ccc(Br)cc1)c1ccccn1.O=C(O)C=CC(=O)O (stereo unspecified) [Brompheniramine hydrogen maleate]	74.9 ± 2.3
O=C1CCC(N2C(=O)c3ccccc3C2=O)C(=O)N1 (stereo unspecified) [Thalidomide]	102 ± 4.3
Cc1cccc(-c2nn3c(c2-c2ccnc4ccc(C(N)=O)cc24)CCC3)n1	73.1 ± 3.3
O=C(CS(=O)Cc1ccco1)NCC=CCOc1cc(CN2CCCCC2)ccn1 (stereo unspecified) [Lafutidine]	89.1 ± 3.8
c1ccc(-c2ccc(C(c3ccccc3)n3ccnc3)cc2)cc1 (stereo unspecified) [Bifonazole]	149 ± 50
Nc1nccs1 [Aminothiazole]	91.8 ± 5.1
NC(=O)N1c2ccccc2C=Cc2ccccc21 [Carbamazepine]	85.8 ± 4.4
CN(CC=CC#CC(C)(C)C)Cc1cccc2ccccc12 [Terbinafine]	106 ± 3
CCCN1CCCCC1C(=O)Nc1c(C)cccc1C.Cl.O (stereo unspecified) [Ropivacaine hydrochloride monohydrate]	96.2 ± 12
NCCCCC(NC(CCc1ccccc1)C(=O)O)C(=O)N1CCCC1C(=O)O.O.O (stereo unspecified) [Lisinopril dihydrate]	105 ± 0.53
Cn1c(=O)cc(N2CCCC(N)C2)n(Cc2cc(F)ccc2C#N)c1=O (stereo unspecified) [Trelagliptin]	96.2 ± 11
Nc1ccn(C2CSC(CO)O2)c(=O)n1 (stereo unspecified) [Lamivudine]	87.7 ± 6.8
Clc1ccc(C(Cn2ccnc2)OCc2csc3c(Cl)cccc23)c(Cl)c1.O=[N+]([O-])O (stereo unspecified) [Sertaconazole nitrate]	107 ± 58
O=C(O)c1cc(-c2ccccc2)nc2ccccc12 [Cinchophen]	120 ± 4.4

Compound	cell viability
CN1CCCC(n2nc(Cc3ccc(Cl)cc3)c3ccccc3c2=O)CC1.Cl (stereo unspecified) [Azelastine HCl]	57.6 ± 17
Cc1cc(=O)[nH]c(=S)[nH]1 [Methylthiouracil]	92.7 ± 7.9
CC(COc1ccccc1)N(CCCl)Cc1ccccc1.Cl (stereo unspecified) [Phenoxybenzamine HCl]	104.7 ± 0.72
Cc1cn(C2CC(O)C(CO)O2)c(=O)[nH]c1=O (stereo unspecified) [Telbivudine]	95.5 ± 9.2
CCCCCCCCCCCCCCCCO [1-Hexadecanol]	67.1 ± 5.9
COC(=O)C1=COC(O)C2C(CO)=CCC12 (stereo unspecified) [Genipin]	110 ± 5.3
CCOC(=O)CC(=O)N1CCSC1COc1ccccc1OC (stereo unspecified) [Moguisteine]	83.2 ± 4.3
CC(Cc1cc2c(c(C(N)=O)c1)N(CCCO)CC2)NCCOc1ccccc1OCC(F)(F)F (stereo unspecified) [Silodosin]	82.5 ± 14
COc1ccc(CN(CCN(C)C)c2ccccn2)cc1.O=C(O)/C=C\C(=O)O [Mepyramine maleate]	112 ± 8.7
O=C(O)CCNC(=O)c1ccc(/N=N/c2ccc(O)c(C(=O)O)c2)cc1 [Balsalazide]	93.5 ± 10
COC(=O)CCc1ccc(OCC(O)CNC(C)C)cc1.Cl (stereo unspecified) [Esmolol HCl]	105 ± 18
Cc1ncc([N+](=O)[O-])n1CCO [Metronidazole]	77.3 ± 7.2
CCCCc1nc(Cl)c(CO)n1Cc1ccc(-c2ccccc2-c2nnn[n-]2)cc1.[K+] [Losartan Potassium (DuP 753)]	97.9 ± 7.8
CC(C)(C)C(=O)C(Oc1ccc(Cl)cc1)n1ccnc1 (stereo unspecified) [Climbazole]	96 ± 10
Nc1ccc(C(=O)NCC(=O)[O-])cc1.[Na+] [Sodium 4-amiropparaty Hyalrate]	91.5 ± 8.8
Cl.Clc1ccc2nsnc2c1NC1=NCCN1 [Tizanidine HCl]	84.3 ± 0.65
Cc1nnc(C(=O)NC(C)(C)c2nc(C(=O)NCc3ccc(F)cc3)c(O)c(=O)n2C)o1 [Raltegravir (MK-0518)]	119 ± 20
Cc1c(F)cc(C(=O)NC2CC2)cc1-c1ccc(C(=O)NCC(C)(C)C)cn1 [Losmapimod]	58.1 ± 1.8
CCCC(C(=O)OCCN(CC)CC)(c1ccccc1)c1ccccc1.Cl [SKF 525A (hydrochloride)]	61.5 ± 5.9
